Experimental data as given in PubChem BioAssay (EPA / NIEHS).
Where “and” joins values, the source holds several entries; their conditions need not be identical. Equal values may be shown once. Results filed as inconclusive are left out. The source holds several records for some structures; these can differ, active in one and inactive in another. Calls of active or inactive are those of the source. Rule for the calls, unless noted: active = hit-call score of the fitted dose curve at least 0.9, where 1 is the maximum; inactive = score below 0.9.

Test: CCTE_Shafer_MEA_acute_LDH: CCTE's Lactate Dehydrogenase Assay for Cytotoxicity in the Neural Acute Assay, Shafer Lab (AID 2284086; active = hit-call score of the fitted dose curve at least 0.9, where 1 is the maximum;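 note: active means LDH release rises above DMSO vehicle level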)
Conditions: not given
Outline: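 LDH released during 40 min compound exposure of primary rat cortical cultures, quantified by absorbance at 490 nm in collected medium. Fitting direction positive versus DMSO vehicle.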

Row | Compound | outcome
1 | COP(=O)(CCC(=O)NCO)OC | inactive
2 | ClC1=C(Cl)C2(Cl)C3C(Cl)C(Cl)CC3C1(Cl)C2(Cl)Cl (stereo not drawn) | inactive
3 | CCCCC(CC)COP(=O)(Oc1ccccc1)Oc1ccccc1 (stereo not drawn) | inactive
4 | Nc1ccc2ccccc2c1 | inactive
5 | [N-]=[N+]=[N-] | inactive
6 | ClC(Cl)(Cl)c1ccccc1 | inactive
7 | CCOP(=S)(Oc1ccc([N+](=O)[O-])cc1)c1ccccc1 (stereo not drawn) | inactive
8 | Cc1ccc(N)cc1N | inactive
9 | CC(C)(C)c1ccccc1OP(=O)(Oc1ccccc1)Oc1ccccc1 | inactive
10 | CC(Cl)(Cl)C(=O)O | inactive
11 | COCCOCCO | inactive

Test: CCTE_Shafer_MEA_dev_mutual_information_norm: CCTE's Neural Network Formation Assay for Mutual Information Normalization, Shafer Lab (AID 2284091);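 for AC50: mutual information between electrodes summarised as area under curve across four recording days; potency is for a decrease in mutual information relative to DMSO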
Conditions: not given
Outline: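 Shared information across electrodes, tracked on days 5, 7, 9 and 12 of network development and collapsed as trapezoidal area under the curve. Rat cortical cultures were treated continuously from plating, with treatment renewed at feeds on DIV 5 and 9; DMSO baseline, negative-direction fit.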

Row | Compound | outcome | AC50
12 | c1ccc(OP(Oc2ccccc2)Oc2ccccc2)cc1 | inactive | –
13 | O=P(Oc1ccccc1)(Oc1ccccc1)Oc1ccccc1 | inactive | –
14 | ClC1=C(Cl)C2(Cl)C3C(Cl)C(Cl)CC3C1(Cl)C2(Cl)Cl (stereo not drawn) | – | 7.75 µM (active)
15 | CCCCC(CC)COP(=O)(Oc1ccccc1)Oc1ccccc1 (stereo not drawn) | inactive | –
16 | C=CC(=O)OCC(F)(F)C(F)F | – | 5.12 µM (active)
17 | O=S(=O)(c1ccc(O)cc1)c1ccc(O)cc1 | inactive | –
18 | O=C(O)C(F)(OC(F)(F)C(F)(F)C(F)(F)F)C(F)(F)F (stereo not drawn) | inactive | –
19 | OCC(F)(F)OC(F)(F)C(F)(F)OC(F)(F)C(F)(F)OC(F)(F)CO | inactive | –
20 | O=P1(N(CCCl)CCCl)NCCCO1 (stereo not drawn) | inactive | –
21 | OCC(F)(F)OC(F)(F)C(F)(F)OC(F)(F)C(F)(F)OC(F)(F)F | inactive | –
22 | c1cc2c3c(cccc3c1)CC2 | inactive | –
23 | CC(C)(C)c1ccccc1OP(=O)(Oc1ccccc1)Oc1ccccc1 | inactive | –
24 | CO/N=C(/C(=O)OC)c1ccccc1COc1ccccc1C | – | 0.454 µM (active)
25 | CCCCC(CC)COC(=O)c1c(Br)c(Br)c(Br)c(Br)c1C(=O)OCC(CC)CCCC (stereo not drawn) | inactive | –
26 | O=C(O)C(F)(F)OC(F)(F)C(F)(F)OC(F)(F)F | inactive | –
27 | O=C(O)C1C(C(=O)O)C2(Cl)C(Cl)=C(Cl)C1(Cl)C2(Cl)Cl (stereo not drawn) | inactive | –
28 | O=C(O)C(F)(F)OC(F)(F)C(F)(F)OC(F)(F)C(=O)O | inactive | –
29 | CCC1(c2ccccc2)C(=O)N=C(O)NC1=O (stereo not drawn) | inactive | –
30 | OCC(F)(F)OC(F)(F)C(F)(F)OC(F)(F)CO | inactive | –
31 | O=C(O)C(F)(F)C(F)(F)C(=O)O | inactive | –
32 | CCOP(=S)(OCC)SCSCC | inactive | 4.04 µM (active)
33 | CCOc1ccc(C(C)(C)COCc2cccc(Oc3ccccc3)c2)cc1 | – | 3.09 µM (active)
34 | O=C(O)C=CC(F)(C(F)(F)F)C(F)(F)F | inactive | –
35 | CC(O)C(F)(F)C(F)(F)F (stereo not drawn) | inactive | –

Test: CCTE_Shafer_MEA_dev_correlation_coefficient_mean: CCTE's Neural Network Formation Assay for Mean Correlation Coefficient, Shafer Lab (AID 2284093);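 for AC50: well mean pairwise spike train correlation integrated as AUC over recording days 5 to 12; potency fitted for loss of correlation relative to DMSO vehicle wells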
Conditions: not given
Outline: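 Extracellular firing from rat cortical networks on 48-well MEAs, DMSO-referenced, negative fitting direction. Compound present from plating to DIV12; mean pairwise correlation per well integrated over DIV5–12 recordings by trapezoidal AUC.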

Row | Compound | outcome | AC50
36 | c1ccc(OP(Oc2ccccc2)Oc2ccccc2)cc1 | inactive | –
37 | O=P(Oc1ccccc1)(Oc1ccccc1)Oc1ccccc1 | inactive | –
38 | ClC1=C(Cl)C2(Cl)C3C(Cl)C(Cl)CC3C1(Cl)C2(Cl)Cl (stereo not drawn) | – | 7.71 µM (active)
39 | CCCCC(CC)COP(=O)(Oc1ccccc1)Oc1ccccc1 (stereo not drawn) | inactive | –
40 | C=CC(=O)OCC(F)(F)C(F)F | – | 11.3 µM (active)
41 | O=S(=O)(c1ccc(O)cc1)c1ccc(O)cc1 | inactive | –
42 | O=C(O)C(F)(OC(F)(F)C(F)(F)C(F)(F)F)C(F)(F)F (stereo not drawn) | inactive | –
43 | OCC(F)(F)OC(F)(F)C(F)(F)OC(F)(F)C(F)(F)OC(F)(F)CO | inactive | –
44 | O=P1(N(CCCl)CCCl)NCCCO1 (stereo not drawn) | inactive | –
45 | OCC(F)(F)OC(F)(F)C(F)(F)OC(F)(F)C(F)(F)OC(F)(F)F | inactive | –
46 | c1cc2c3c(cccc3c1)CC2 | inactive | –
47 | CC(C)(C)c1ccccc1OP(=O)(Oc1ccccc1)Oc1ccccc1 | inactive | 24.4 µM (active)
48 | CO/N=C(/C(=O)OC)c1ccccc1COc1ccccc1C | – | 0.765 µM (active)
49 | CCCCC(CC)COC(=O)c1c(Br)c(Br)c(Br)c(Br)c1C(=O)OCC(CC)CCCC (stereo not drawn) | inactive | –
50 | O=C(O)C(F)(F)OC(F)(F)C(F)(F)OC(F)(F)F | – | 3.78 µM (active)
51 | O=C(O)C1C(C(=O)O)C2(Cl)C(Cl)=C(Cl)C1(Cl)C2(Cl)Cl (stereo not drawn) | inactive | –
52 | O=C(O)C(F)(F)OC(F)(F)C(F)(F)OC(F)(F)C(=O)O | inactive | –
53 | CCC1(c2ccccc2)C(=O)N=C(O)NC1=O (stereo not drawn) | inactive | –
54 | OCC(F)(F)OC(F)(F)C(F)(F)OC(F)(F)CO | inactive | –
55 | O=C(O)C(F)(F)C(F)(F)C(=O)O | – | 1.81 µM (active)
56 | CCOP(=S)(OCC)SCSCC | – | 74.5 µM (active) and 13 µM (active)
57 | CCOc1ccc(C(C)(C)COCc2cccc(Oc3ccccc3)c2)cc1 | – | 10 µM (active)
58 | O=C(O)C=CC(F)(C(F)(F)F)C(F)(F)F | inactive | –
59 | CC(O)C(F)(F)C(F)(F)F (stereo not drawn) | inactive | –

Test: UKN2_HCS_IMR90_neural_migration: University of Konstanz (UKN) Leist Lab Neural Crest Cell Migration Assay in human induced IMR90 Pluripotent Stem Cells (UKN2) (AID 2284204)
Conditions: actives raise or lower the signal
Outline: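 High-content imaging of calcein-AM and Hoechst stained cells quantifies migration into a stopper-defined gap after 24 h compound exposure. Neural crest cells from IMR90 iPSC migrated 24 h in EGF/FGF N2-S medium before dosing; DMSO baseline.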

Row | Compound | outcome
60 | O=C(O)C(F)(OC(F)(F)C(F)(F)C(F)(F)F)C(F)(F)F (stereo not drawn) | inactive
61 | CO/N=C(/C(=O)OC)c1ccccc1COc1ccccc1C | inactive
62 | CCOP(=S)(OCC)SCSCC | inactive

Test: IUF_NPC1b_proliferation_BrdU_72hr: Leibniz Research Institute for Environmental Medicine (IUF) 72-hour Neural Progenitor Cell Bromodeoxyuridine (BrdU) Proliferation Assay (NPC1b) (AID 2284207)
Conditions: not given
Outline: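 Human fetal cortex-derived (GW 16-19) neural progenitor spheres, 0.25-0.35 mm, one per well in EGF/FGF proliferation medium, exposed to compound for 72 h at 37C, pH 7.2-7.6. BrdU incorporation over the final 16 h read by luminescence ELISA, relative to DMSO.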

Row | Compound | outcome | AC50
63 | O=P(Oc1ccccc1)(Oc1ccccc1)Oc1ccccc1 | inactive | –
64 | CCCCC(CC)COP(=O)(Oc1ccccc1)Oc1ccccc1 (stereo not drawn) | – | 0.542 µM (active)
65 | O=S1(=O)OCC2C(CO1)C1(Cl)C(Cl)=C(Cl)C2(Cl)C1(Cl)Cl (stereo not drawn) | inactive | –
66 | O=C(O)C(F)(OC(F)(F)C(F)(F)C(F)(F)F)C(F)(F)F (stereo not drawn) | inactive | –
67 | CC(C)(C)c1ccccc1OP(=O)(Oc1ccccc1)Oc1ccccc1 | inactive | –
68 | CO/N=C(/C(=O)OC)c1ccccc1COc1ccccc1C | – | 23.8 µM (active)
69 | CCOP(=S)(OCC)SCSCC | – | 0.761 µM (active)
70 | CCOc1ccc(C(C)(C)COCc2cccc(Oc3ccccc3)c2)cc1 | – | 1.92 µM (active)
71 | CCCCOCCOP(=O)(OCCOCCCC)OCCOCCCC | inactive | –
